Whole data set: some 16,000 sequences, median “Z-score” near -0.37, cut for the highest 2% near 3.2. The list comes from a sample in which the highest values are over-represented; it also holds similar and randomly drawn sequences.
test system: RBM10 RRM1-ZnF (GST-tagged construct); assay: RNAcompete 7-mer binding Z-score; higher = stronger binding preference
Experimental: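 RNAcompete: 20 pmol GST-tagged RBM10 RNA-binding constructs were incubated with a designed RNA pool of about 241,000 sequences up to 41 nt (1.5 nmol) on glutathione beads for 30 min at 4 °C and washed. Bound RNAs were identified by microarray hybridisation. Each RNA 7-mer is scored by a one-sided Z-score of its enrichment, computed over probes that contain the 7-mer within longer pool sequences.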

Sequence	RNAcompete 7-mer binding Z-score
GUCCAGA	-0.474
ACAGGGG	3.33
GGGGUUA	3.21
GCAGGAA	1.77
GGGGUAC	2.57
AUUGGUG	2.27
CGGAAGG	2.53
UUUCGAA	-0.678
AGUGGGU	3.49
CGUGCGG	1.09
CAAGGAG	2.17
GUGGGUA	3.53
AAAGGUG	3.71
GCGGGUU	2.76
GGGAUGA	4.17
CAGCGGG	2.5
AGUGUGG	2.95
UGCGGGA	1.87
UCGACGA	-0.327
UGGGUUU	2.64
GCGAAGG	2.06
GUGGGCC	1.46
ACAGAAG	0.595
CGCUAUC	-0.668
GACCCCU	-0.704

Sequence	RNAcompete 7-mer binding Z-score
AGGGUCA	1.14
UUGGGAC	1.58
UUGGGGC	1.95
CGAACAU	-0.503
CCGAAUU	-0.815
CGGGGGA	3.17
GGACAAU	0.927
AGGGCAG	2.11
AAACCAC	-0.519
ACGACAC	-0.496
GUAUGGA	2.12
ACGGUGG	2.76
ACAUUGG	0.553
UAGGAAG	1.72
UGGGGAA	3.66
AUGUCCG	-0.626
AUGCGUU	-0.405
AUCUAAA	-0.451
AGAAGCU	-0.48
CCUCUUA	-0.85
UGAAGGU	2.57
CGGGGAU	2.5
AAAGGUA	3.05
AAGUGGG	3.73
UUUGGGG	2.72

Sequence	RNAcompete 7-mer binding Z-score
UUCCGGC	-0.649
UUGGGAA	2.12
CGCCUAA	-0.694
GAAUGGA	4.02
GGUAGCC	0.784
GUGGAGG	3.91
GGGGUAG	4.61
UGGAUAG	2.48
AUAUCCU	-0.789
AAGAAGA	1.11
ACAGGCC	-0.0512
CGACUUC	-0.785
GUGGGGC	3.52
GUCUUUA	-0.652
GAUGAGU	1.06
GGGAAUG	3.93
GUGGAAA	2.63
CCGGAGC	0.0625
AGCGGGA	3.31
CACCUAU	-0.902
CAUGGGG	2.42
GGAGCGA	2.71
CGGCGGA	0.862
CACGGGU	1.99
GAUGGUC	0.563

Sequence	RNAcompete 7-mer binding Z-score
UGGGGCA	3.56
UCGCACU	-0.565
AUGGAGG	4.22
GAUCCUC	-0.883
AAAGGCG	1.21
GAGUGGC	1.53
GAUCAGA	0.316
UAGCGAG	0.826
AAAGGAG	3.8
UCGGGGC	1.65
GGGGAUA	3.45
GGUAUGG	4.22
AGGGGCA	2.47
CGGAGCG	1.23
AAACCCC	-0.597
AUUAAGG	1.2
CAAAACG	-0.119
UUGAGGG	3.4
AAACUAG	-0.327
ACCACCA	-0.503
CGUGGGA	2.33
GUGAGGA	2.69
AAUGGCU	0.303
GCAAGGG	3.46
UCGGGUG	2.34

Sequence	RNAcompete 7-mer binding Z-score
CCUUAUA	-0.87
UGGGAUA	3.05
GUACUGA	0.0138
AGUGGGC	2.67
ACGGGUA	2.05
UGACAGG	2.13
AGGGGUU	2.52
AUAAGGU	1.72
GGGUGUA	3.43
UAUGGGC	1.47
UGGAUGG	4.14
UGAAGGG	3.82
UUGAACG	-0.139
GCCAGCG	-0.0544
GGGGGAC	2.25
AGGGGUA	3.69
UGUGGGG	3.96
CGCGGGG	2.15
UGAACAC	-0.347
GAACCAG	-0.0934
CUGGGGA	1.76
GGAUUGU	1.22
CAGAAGG	1.57
CGCUUAU	-0.649
CUGGAUC	-0.311

Sequence	RNAcompete 7-mer binding Z-score
AUAGCCU	-0.724
GGGGUAU	3.17
AAGGAGA	3.37
GAAUGGC	1.27
UUAUGAU	-0.353
GGGUAUG	4.08
GAGGUAA	2.23
AAUUGCC	-0.626
GGGGGGU	3.81
CACAAAA	-0.581
AGGAAGA	1.7
GGGGUCA	2.86
AAAUGGU	2.86
GGAGGGA	4.01
CUAAUUG	-0.617
GGGGGUU	3.67
GAUAUGG	3.3
AGGUACG	0.751
CAAGGAA	1.48
UACGUGU	-0.318
CGAGGGG	2.86
CUUACAC	-0.841
AAAUGGG	4.08
UAGAAGG	3.12
AUGGGAG	3.64

Sequence	RNAcompete 7-mer binding Z-score
GAGGAUA	2.15
AGGGUAG	3.72
UCGGGGU	2.07
AGCAUUC	-0.694
CCGAAGC	-0.61
GGGAAAG	4.79
AAUGGUU	2.44
GUGAGGG	3.75
CACUAGC	-0.633
GAGGGAC	2.06
AUACUAG	-0.337
CCGGGUG	1.47
GCUUGUC	-0.665
AUCCGGU	-0.227
CAUAACA	-0.444
AGCUGGA	0.8
GCAAGGU	1.94
UUCCAUC	-0.675
GUGGGUG	4.14
AUGGAAG	3.6
GGUAGGG	4.7
CUAUGGG	1.13
AGGGGAC	2.18
AGGGACG	2.13
GGGAAUU	2.4

Sequence	RNAcompete 7-mer binding Z-score
GGGUGCA	2.74
GUGGGAC	2.35
UGUGUGG	1.89
GGUUAGC	1.12
GUUAGGG	3.73
AAGGGGC	3.13
CUUGGGG	1.44
AUGGGCA	2.11
GGAUGUA	1.7
GAUGGGC	2.15
CAAUGGG	2.34
AGUAGGU	1.68
GAUGAGG	3.56
GGGUUGG	4.64
AAAGGAC	2.39
AAGGAAU	2.28
UUGGGUC	1.04
AAACACC	-0.6
GGUUGAG	3.3
GGGCUCA	0.485
GAGGGCU	1.3
ACAUGGA	1.7
GGGGUUG	3.76
AGGGAUA	4.2
AUGACGG	1.39

Sequence	RNAcompete 7-mer binding Z-score
UCUCCCC	-0.587
AUCCCGG	-0.513
AGGAACU	-0.0155
GGGUGAG	4.36
GUAUCUC	-0.594
CAUAGGA	0.54
AGAGAGG	1.27
CUGGGUA	2.13
GGGGGUC	2.18
CGGGGUU	2.77
AAGUGGA	3.31
CGUGGGC	1.85
UGGAUGC	1.17
GAGGGAA	3.42
GGGAGGU	3.68
AGGUAAA	1.82
CUCGUGC	-0.789
GACCGGC	-0.532
CGGGUGG	3.64
CCGCACC	-0.509
GGGGCGG	2.7
AGGGUGU	3.11
UUAGAGG	1.31
AGGGGUG	3.85
AUACAGU	-0.00571

Sequence	RNAcompete 7-mer binding Z-score
UUAGGCU	0.095
UGGAAGU	1.79
CCUUACG	-0.818
CGGUGUG	1.72
GUUUCGA	-0.396
ACUCUAA	-0.685
GCGGGAA	2.66
GAUUGGG	3.62
UGGAGGU	2.84
UGUCUCU	-0.649
GGGGCAG	3.4
GAUAUGC	-0.0577
UUGCACU	-0.639
CUGCGGC	0.0138
GGUUGUG	2.29
CGGGUGU	2.14
GUGAGGC	1.53
UCUGGGG	1.39
AGUACAA	-0.158
CCGCUCC	-0.474
GAAGGUU	2.87
GUAGAGG	3.56
GACCAUU	-0.915
CGCGGGA	1.05
GGGGUUC	1.79

Sequence	RNAcompete 7-mer binding Z-score
UCAGUAA	-0.461
CAUUUAC	-0.85
AACAACC	-0.72
AGGGGCG	2.28
CUGCGGA	0.199
ACUAUAC	-0.642
GUGGGAU	3.68
AGAGCAG	0.699
AGAGGGA	2.09
UGGGAUU	1.9
AGUCACG	0.0138
GGGCCGU	0.53
AGGAUCC	-0.34
CGGGGAA	2.71
GUGGGUC	2.36
GAAACGU	-0.00246
GGUUACA	1.26
GUUCGGC	-0.0869
CGACCUG	-0.571
GGAGGAA	2.93
ACAUCGA	-0.48
CUGAAUG	-0.285
AGAAGAA	1
GACUUGA	-0.496
ACACGGC	-0.191

Sequence	RNAcompete 7-mer binding Z-score
AAUCGAA	-0.181
UGGGGGU	3.87
CCAACAC	-0.5
GGCGCAU	0.183
UUCGUUG	-0.162
AGCAACA	-0.158
UAGGGCU	1.42
UCGGGGA	1.6
UUUGCUC	-0.867
GAUGUUA	-0.116
CUGGGCC	-0.0285
GUCGCUA	-0.243
GGUAGGU	3.31
CACCGCG	0.069
AUGGGGG	4.12
CGUAGGG	1.94
CGUAAAG	-0.116
GUCGUAG	0.056
CUGGGGC	0.901
CAUUCUU	-0.789
UCGAAGC	-0.36
GGUGUGU	1.7
AGAAGGC	0.699
AUUUAUC	-0.691
AGAAUGG	3.27

Sequence	RNAcompete 7-mer binding Z-score
UGAGCGG	2.38
UGGAAGG	4.12
UGGAACG	2.13
AUGAGGG	3.84
UGGAUUC	-0.0414
GAUGGUG	3.27
AGGAAGU	1.06
GUGUGGU	2.39
GCGGGGC	2.47
UGGUGAU	1.2
CGAGAAG	0.495
GCCAGAC	-0.386
UCCUUUG	-0.876
AAUGGAC	2.03
UAAGGUA	1.5
AAGGGGG	4.31
UGGCGGA	1.83
AGGCGCA	0.0528
AAUGGGG	4.2
UAUAGGC	0.196
GGAAGGU	4.23
GCAUGGC	0.176
GCUGAAG	0.699
AGAGUGA	0.81
UCGAGCG	0.0723

Sequence	RNAcompete 7-mer binding Z-score
GCGCCCC	-0.0934
AGUGGGA	4.13
GACGGGG	3.13
GUGGUAG	2.2
GGGAAAA	3.4
CUCGCAC	-0.587
GGGUUAG	4.38
GACGGGU	2.36
UUACAAA	-0.305
UCGAGGG	1.95
GAGGGGA	3.62
AAGGGGA	4.47
UGACACG	0.0138
GUAGUCA	0.157
AAACCCA	-0.701
CGGUUGG	2.56
GGGUGAU	3.22
CCAGGGU	1.29
GAGGGGU	3.59
GUUUCAC	-0.597
CGGGAUA	1.56
UAGUAGU	-0.035
GGUAGUG	2.47
CGGUAAG	1.26
AUCCGAU	-0.717

Sequence	RNAcompete 7-mer binding Z-score
UCAGCGG	0.309
GUUGGAA	1.84
AGGAUGC	1.03
AGAUGUG	0.936
CGGAUGA	1.15
CGGGAUG	2.48
ACAUCCC	-0.587
UGGUGAA	1.71
GAGCGAG	3.42
GGGGGAG	3.22
CGGGAAU	1.68
AAUGCCC	-0.613
CAUCCGC	-0.847
UGAAGAA	0.228
AGGGAUC	1.02
UAUGGCA	0.413
UAAUGGA	1.93

— the supplement of paper PMC5499739
